Test results as given in the supplement of paper PMC11732987, “Enantioselective OTUD7B fragment discovery through chemoproteomics screening and high-throughput optimisation” (Communications Chemistry, 2025).

Experiments:
Test in all cases: log2 ratio of Biotin-Ahx-Ub-VS probe labelling (fragment/DMSO); higher = less target engagement (more negative = stronger competition), active = hit call of the paper (q ≤ 0.05, log2 ratio ≤ -1)
Settings in all cases: compound concentration: 200 uM; treatment time: 3 h
USP34 = USP34 (UniProt Q70CQ2)
How it was run: (§1)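 Labelled DUBs from HEK293T lysate were NeutrAvidin-enriched, digested with LysC and trypsin, and run by diaPASEF LC-MS/MS. Before that, each 495 µg sample in Tris/CHAPS/IGEPAL buffer with protease inhibitors was treated in triplicate with fragment at 200 µM or vehicle for 3 h, then with Biotin-Ahx-Ub-VS at 0.5 µM final for 1 h. Values are average log2 ratios of fragment over vehicle by unpaired t-test, based on global-median-normalised Spectronaut label-free quantities from proteins with ≥2 unique peptides.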

USP36 = biological target: T1, USP36 (UniProt Q9P275)
T1 sequence (whole entry): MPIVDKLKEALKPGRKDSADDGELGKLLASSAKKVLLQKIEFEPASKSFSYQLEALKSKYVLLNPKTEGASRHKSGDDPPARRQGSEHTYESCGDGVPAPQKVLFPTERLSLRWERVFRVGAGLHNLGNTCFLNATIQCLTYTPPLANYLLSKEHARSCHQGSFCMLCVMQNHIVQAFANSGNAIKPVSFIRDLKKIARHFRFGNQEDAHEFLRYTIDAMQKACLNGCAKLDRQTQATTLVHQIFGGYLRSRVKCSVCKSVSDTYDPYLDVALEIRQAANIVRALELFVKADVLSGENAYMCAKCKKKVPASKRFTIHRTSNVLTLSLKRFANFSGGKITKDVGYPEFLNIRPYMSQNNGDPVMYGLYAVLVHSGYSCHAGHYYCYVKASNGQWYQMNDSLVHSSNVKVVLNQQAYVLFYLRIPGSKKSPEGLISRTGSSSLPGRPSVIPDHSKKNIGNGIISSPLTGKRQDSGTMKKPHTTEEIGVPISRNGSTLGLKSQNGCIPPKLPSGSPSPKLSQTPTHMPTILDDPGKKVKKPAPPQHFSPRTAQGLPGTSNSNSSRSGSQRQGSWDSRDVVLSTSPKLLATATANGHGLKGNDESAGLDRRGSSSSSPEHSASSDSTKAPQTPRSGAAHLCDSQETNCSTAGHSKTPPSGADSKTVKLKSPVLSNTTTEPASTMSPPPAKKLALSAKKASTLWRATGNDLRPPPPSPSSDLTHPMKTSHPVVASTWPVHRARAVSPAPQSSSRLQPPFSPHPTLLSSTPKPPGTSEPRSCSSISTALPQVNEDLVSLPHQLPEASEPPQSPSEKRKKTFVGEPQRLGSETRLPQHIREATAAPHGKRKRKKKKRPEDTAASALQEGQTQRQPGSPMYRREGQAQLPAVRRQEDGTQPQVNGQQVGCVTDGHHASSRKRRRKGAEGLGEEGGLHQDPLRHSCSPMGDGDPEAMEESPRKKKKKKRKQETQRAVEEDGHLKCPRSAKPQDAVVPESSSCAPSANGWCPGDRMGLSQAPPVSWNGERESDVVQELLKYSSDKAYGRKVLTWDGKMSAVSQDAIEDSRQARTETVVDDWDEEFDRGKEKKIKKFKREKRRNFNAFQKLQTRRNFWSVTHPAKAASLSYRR
How it was run: as §1

USP38 = biological target: T2, USP38 (UniProt Q8NB14)
T2 sequence (whole entry): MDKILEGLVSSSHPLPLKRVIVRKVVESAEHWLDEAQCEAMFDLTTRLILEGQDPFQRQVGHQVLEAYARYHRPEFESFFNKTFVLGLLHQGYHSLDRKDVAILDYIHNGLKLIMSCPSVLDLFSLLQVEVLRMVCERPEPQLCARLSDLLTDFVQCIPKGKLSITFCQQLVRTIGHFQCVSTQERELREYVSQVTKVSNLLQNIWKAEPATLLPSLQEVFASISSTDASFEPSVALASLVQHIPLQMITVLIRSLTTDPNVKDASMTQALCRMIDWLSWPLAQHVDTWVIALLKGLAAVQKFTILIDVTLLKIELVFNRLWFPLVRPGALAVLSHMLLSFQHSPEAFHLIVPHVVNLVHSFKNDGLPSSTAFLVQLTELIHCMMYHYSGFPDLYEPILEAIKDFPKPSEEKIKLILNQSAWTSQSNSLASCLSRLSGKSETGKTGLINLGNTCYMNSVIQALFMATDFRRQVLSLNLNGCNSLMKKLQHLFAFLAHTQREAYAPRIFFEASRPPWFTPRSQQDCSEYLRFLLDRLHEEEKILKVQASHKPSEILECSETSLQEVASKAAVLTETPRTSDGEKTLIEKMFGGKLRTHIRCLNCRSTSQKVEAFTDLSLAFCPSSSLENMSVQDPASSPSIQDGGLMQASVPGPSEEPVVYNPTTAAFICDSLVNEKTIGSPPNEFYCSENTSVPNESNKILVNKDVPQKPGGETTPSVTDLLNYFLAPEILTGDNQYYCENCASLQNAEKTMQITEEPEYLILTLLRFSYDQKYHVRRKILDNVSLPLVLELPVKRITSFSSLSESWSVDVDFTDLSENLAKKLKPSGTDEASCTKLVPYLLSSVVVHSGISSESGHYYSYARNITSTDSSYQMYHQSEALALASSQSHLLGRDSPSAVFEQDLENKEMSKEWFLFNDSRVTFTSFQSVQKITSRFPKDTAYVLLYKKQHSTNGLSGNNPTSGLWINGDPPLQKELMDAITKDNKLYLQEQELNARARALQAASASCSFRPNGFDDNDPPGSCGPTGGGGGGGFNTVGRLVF
How it was run: as §1

USP39 = biological target: T3, USP39 (UniProt Q53GS9)
T3 sequence (whole entry): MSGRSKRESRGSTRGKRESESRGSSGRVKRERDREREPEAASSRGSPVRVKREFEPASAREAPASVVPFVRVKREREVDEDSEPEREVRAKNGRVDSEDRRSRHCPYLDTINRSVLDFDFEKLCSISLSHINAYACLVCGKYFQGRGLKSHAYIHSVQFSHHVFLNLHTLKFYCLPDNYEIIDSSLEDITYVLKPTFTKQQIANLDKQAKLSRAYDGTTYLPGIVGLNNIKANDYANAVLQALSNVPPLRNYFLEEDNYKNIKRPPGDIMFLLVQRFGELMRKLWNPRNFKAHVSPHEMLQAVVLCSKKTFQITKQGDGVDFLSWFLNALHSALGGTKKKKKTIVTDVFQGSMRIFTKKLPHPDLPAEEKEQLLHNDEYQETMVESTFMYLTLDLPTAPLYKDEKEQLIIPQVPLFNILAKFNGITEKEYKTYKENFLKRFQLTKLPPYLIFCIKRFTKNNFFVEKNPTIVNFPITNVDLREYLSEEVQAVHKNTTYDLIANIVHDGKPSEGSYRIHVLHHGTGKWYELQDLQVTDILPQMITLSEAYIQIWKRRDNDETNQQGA
How it was run: as §1

USP4 = biological target: T4, USP4 (UniProt Q13107)
T4 sequence (whole entry): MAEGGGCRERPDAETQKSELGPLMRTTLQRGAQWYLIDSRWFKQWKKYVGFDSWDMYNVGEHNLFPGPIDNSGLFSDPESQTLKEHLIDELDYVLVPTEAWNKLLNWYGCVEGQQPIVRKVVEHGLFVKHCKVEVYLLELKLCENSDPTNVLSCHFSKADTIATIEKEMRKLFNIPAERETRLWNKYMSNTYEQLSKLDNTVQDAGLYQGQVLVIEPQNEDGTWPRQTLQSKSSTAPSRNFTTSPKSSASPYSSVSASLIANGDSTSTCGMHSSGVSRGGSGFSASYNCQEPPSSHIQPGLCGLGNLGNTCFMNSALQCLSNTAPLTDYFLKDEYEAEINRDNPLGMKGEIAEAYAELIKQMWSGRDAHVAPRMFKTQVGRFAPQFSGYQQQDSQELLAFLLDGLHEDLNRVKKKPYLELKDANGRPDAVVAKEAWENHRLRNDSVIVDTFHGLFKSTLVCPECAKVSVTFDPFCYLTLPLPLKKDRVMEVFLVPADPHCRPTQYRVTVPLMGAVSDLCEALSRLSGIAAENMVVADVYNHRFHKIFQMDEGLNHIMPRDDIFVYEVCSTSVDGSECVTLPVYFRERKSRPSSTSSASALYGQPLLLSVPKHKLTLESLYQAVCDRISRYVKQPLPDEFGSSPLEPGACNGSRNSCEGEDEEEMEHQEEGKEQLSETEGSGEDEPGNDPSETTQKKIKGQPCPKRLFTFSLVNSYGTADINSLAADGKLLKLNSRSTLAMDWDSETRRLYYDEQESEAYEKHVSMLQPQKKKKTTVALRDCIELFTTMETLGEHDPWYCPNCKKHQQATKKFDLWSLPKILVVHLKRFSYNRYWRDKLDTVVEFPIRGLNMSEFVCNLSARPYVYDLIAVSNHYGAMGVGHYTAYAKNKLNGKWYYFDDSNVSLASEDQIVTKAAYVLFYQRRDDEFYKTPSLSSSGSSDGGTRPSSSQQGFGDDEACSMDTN
How it was run: as §1

Measured: log2 ratio of Biotin-Ahx-Ub-VS probe labelling

Chain of USP34 (Q70CQ2 whole entry, the tested form may be a part): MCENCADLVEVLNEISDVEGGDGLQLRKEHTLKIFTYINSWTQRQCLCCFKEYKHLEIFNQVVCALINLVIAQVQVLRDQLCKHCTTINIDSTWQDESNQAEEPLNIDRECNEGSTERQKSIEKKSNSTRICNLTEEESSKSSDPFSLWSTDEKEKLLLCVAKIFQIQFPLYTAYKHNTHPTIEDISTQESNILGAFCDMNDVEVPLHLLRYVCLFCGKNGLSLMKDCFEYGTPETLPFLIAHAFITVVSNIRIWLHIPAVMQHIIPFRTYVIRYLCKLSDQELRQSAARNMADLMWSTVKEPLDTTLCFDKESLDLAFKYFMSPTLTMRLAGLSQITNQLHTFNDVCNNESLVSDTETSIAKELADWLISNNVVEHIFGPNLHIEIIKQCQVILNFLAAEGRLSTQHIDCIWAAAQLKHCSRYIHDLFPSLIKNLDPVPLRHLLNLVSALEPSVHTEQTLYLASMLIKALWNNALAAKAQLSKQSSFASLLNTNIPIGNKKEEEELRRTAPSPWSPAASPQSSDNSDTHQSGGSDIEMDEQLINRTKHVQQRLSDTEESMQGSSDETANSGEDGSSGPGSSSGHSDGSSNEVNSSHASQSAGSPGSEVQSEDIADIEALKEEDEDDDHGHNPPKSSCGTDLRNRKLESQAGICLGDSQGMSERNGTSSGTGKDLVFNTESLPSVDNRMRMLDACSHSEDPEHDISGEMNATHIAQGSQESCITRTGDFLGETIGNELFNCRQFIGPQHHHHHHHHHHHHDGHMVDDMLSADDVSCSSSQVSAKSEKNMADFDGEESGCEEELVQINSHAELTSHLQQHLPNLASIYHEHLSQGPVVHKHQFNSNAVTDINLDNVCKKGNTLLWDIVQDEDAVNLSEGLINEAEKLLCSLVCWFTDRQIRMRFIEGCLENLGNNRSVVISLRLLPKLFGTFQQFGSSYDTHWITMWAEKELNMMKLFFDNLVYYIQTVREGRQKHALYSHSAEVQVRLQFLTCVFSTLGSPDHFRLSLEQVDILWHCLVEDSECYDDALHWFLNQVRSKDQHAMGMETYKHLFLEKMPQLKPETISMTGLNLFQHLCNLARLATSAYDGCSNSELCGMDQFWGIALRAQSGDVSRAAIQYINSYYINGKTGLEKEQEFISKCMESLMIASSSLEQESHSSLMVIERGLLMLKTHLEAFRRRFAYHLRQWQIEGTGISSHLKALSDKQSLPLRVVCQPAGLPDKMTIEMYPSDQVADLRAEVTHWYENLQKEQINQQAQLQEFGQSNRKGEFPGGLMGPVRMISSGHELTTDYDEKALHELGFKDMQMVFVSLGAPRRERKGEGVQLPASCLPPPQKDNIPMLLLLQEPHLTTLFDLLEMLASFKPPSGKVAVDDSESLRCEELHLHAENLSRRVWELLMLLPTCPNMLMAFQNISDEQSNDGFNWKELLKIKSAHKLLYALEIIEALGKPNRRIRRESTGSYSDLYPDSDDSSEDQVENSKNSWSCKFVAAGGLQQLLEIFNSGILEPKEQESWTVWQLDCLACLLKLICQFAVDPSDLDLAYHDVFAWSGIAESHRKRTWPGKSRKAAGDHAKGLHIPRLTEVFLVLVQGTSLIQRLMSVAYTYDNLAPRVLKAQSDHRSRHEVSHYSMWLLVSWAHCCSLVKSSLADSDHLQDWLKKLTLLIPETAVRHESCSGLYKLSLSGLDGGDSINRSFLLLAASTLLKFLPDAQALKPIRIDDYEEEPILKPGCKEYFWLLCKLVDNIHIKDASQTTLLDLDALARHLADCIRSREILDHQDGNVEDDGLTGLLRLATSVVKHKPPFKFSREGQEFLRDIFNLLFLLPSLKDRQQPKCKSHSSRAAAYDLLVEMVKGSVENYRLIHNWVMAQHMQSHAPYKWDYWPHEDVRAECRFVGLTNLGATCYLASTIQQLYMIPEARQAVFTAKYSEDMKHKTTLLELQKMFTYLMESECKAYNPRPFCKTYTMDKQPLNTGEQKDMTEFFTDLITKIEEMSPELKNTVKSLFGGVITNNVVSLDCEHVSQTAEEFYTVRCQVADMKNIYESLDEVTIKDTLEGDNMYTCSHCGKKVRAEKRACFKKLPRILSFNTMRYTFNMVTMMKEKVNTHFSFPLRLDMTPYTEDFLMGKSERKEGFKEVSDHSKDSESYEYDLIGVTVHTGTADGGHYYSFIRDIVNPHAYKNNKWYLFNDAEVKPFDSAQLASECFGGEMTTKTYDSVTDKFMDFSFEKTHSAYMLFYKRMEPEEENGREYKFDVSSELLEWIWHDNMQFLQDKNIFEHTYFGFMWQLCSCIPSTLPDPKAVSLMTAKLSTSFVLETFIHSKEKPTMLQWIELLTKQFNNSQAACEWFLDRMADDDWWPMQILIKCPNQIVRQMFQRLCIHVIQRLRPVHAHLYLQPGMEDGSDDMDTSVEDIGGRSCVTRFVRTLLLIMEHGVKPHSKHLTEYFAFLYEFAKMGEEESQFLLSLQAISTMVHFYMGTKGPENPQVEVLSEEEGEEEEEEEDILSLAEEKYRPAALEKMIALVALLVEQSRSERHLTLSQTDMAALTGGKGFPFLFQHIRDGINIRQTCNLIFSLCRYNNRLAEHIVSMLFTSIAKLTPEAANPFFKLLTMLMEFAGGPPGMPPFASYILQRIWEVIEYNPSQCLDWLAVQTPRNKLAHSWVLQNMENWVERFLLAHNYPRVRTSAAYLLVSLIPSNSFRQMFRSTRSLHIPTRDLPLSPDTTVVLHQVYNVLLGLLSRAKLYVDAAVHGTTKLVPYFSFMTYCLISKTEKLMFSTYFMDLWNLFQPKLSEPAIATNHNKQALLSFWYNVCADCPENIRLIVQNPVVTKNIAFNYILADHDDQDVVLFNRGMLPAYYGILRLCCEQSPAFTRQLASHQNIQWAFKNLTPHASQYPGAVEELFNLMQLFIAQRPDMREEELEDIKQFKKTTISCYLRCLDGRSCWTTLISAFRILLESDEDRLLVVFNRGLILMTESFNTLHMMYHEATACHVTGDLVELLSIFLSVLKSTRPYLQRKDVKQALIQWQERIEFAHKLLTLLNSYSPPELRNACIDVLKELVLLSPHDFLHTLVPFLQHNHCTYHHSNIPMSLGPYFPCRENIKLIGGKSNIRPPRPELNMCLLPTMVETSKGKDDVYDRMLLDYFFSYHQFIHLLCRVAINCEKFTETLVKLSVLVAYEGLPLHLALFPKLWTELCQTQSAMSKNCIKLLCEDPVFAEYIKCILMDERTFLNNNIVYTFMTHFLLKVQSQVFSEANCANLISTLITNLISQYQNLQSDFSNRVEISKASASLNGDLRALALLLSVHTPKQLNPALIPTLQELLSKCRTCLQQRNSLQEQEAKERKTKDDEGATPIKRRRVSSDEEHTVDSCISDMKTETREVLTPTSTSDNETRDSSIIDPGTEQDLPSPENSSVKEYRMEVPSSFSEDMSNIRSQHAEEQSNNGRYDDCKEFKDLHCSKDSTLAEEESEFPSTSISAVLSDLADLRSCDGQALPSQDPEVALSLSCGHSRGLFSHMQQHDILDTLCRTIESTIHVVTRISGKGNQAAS

CCN1C(=O)C2CN(C(=O)CCl)CCN2C1=O (stereo not given)
inactive: USP34 0.053 | USP36 -0.271 | USP38 -0.0595 | USP39 -0.0577 | USP4 0.0781
